These results are taken from PubChem BioAssay (NCI).

The panel holds about 83,000 compounds, 20% with a hit somewhere; the sample as a whole holds those more often.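 Each cell line was grown in a 96-well plate and treated with one concentration of compound for 48 hours. Values below 10 were considered active.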 Unmarked numbers belong to inactive results. Activity calls are given as the source filed them.

Some test systems named below: SR leukemia; RPMI-8226 leukemia; OVCAR-8 ovarian; OVCAR-5 ovarian; OVCAR-4 ovarian; SK-OV-3 ovarian; IGROV1 ovarian; OVCAR-3 ovarian; HS 578T breast; NCI/ADR-RES ovarian; T-47D breast; BT-549 breast; MDA-MB-435 melanoma; SW-620 colon; MCF7 breast; HCT-116 colon; HCC-2998 colon; KM12 colon.
What all share (experiment): NCI-60 one-dose screen, 48 h (100 = growth as untreated, 0 = no growth, -100 = all killed)
What all share (conditions): 10 µM unless noted

As for `CCN1C(=O)N(CC)C2C1NN=C1SCC(=O)N12` (stereo not drawn), the growth in the assay on SR leukemia was 95.7%; in the assay on RPMI-8226 leukemia it was 80.6%; in the assay with OVCAR-8 ovarian it was 66.3%; with OVCAR-5 ovarian, 95.8%; in the assay with OVCAR-4 ovarian it was 32.6%; in the assay with SK-OV-3 ovarian, 105%. In addition, the growth with IGROV1 ovarian is 27.2%; with OVCAR-3 ovarian it was 24.5%; in the assay with HS 578T breast it was 98.4%; in the assay with NCI/ADR-RES ovarian, 84.6%; in the assay on T-47D breast it was 31.9%; in the assay on BT-549 breast, 102%. The growth in the assay on MDA-MB-435 melanoma was 99.1%; with SW-620 colon it was 73.7%; in the assay with MCF7 breast, 18%; in the assay on HCT-116 colon, 9.44% (active); in the assay on HCC-2998 colon it was 105%; with KM12 colon, 105%.

For the compound `C=C1C(=O)O[C@H]2[C@H]1CC/C(Cn1cc(-c3cc(C(F)(F)F)cc(C(F)(F)F)c3)nn1)=C\CC[C@@]1(C)O[C@@H]21`, the growth in the assay on SR leukemia was -48.5% (active); with RPMI-8226 leukemia, -31.4% (active); in the assay on OVCAR-8 ovarian, -85.7% (active); in the assay on OVCAR-5 ovarian, -69.4% (active); with OVCAR-4 ovarian it was -95.1% (active); with SK-OV-3 ovarian, -89.5% (active). In addition, the growth in the assay with IGROV1 ovarian was -78.6% (active); in the assay on OVCAR-3 ovarian, -92.7% (active); in the assay with HS 578T breast it was -30.5% (active); in the assay on NCI/ADR-RES ovarian, -35.7% (active); in the assay with T-47D breast it was -60.6% (active); in the assay with BT-549 breast, -78% (active). Besides, the growth in the assay with MDA-MB-435 melanoma was -81.7% (active); in the assay on SW-620 colon, -35.8% (active); in the assay on MCF7 breast, -67.6% (active); in the assay on HCT-116 colon, -87.2% (active); in the assay with HCC-2998 colon, -87.4% (active); with KM12 colon, -77.1% (active).

In the case of `CC(=O)N(Cc1ccccc1)c1nc2ccc(O)c(CN(C)C)c2s1`, the growth was 106% in the assay on SR leukemia; 95.2% in the assay on RPMI-8226 leukemia; 103% with OVCAR-8 ovarian; 100% in the assay with OVCAR-5 ovarian; 97.6% in the assay on OVCAR-4 ovarian; 104% in the assay with SK-OV-3 ovarian. Further, the growth with IGROV1 ovarian was 93.9%; in the assay with OVCAR-3 ovarian, 105%; with HS 578T breast, 92.6%; with NCI/ADR-RES ovarian, 93.5%; in the assay on T-47D breast, 85.2%; in the assay with BT-549 breast, 96.6%. Moreover, the growth with MDA-MB-435 melanoma was 99.7%; in the assay with SW-620 colon, 94.7%; with MCF7 breast, 87.8%; with HCT-116 colon it was 102%; with HCC-2998 colon, 105%; in the assay with KM12 colon, 102%.

For the compound `Cc1cccc(N2CCN(C(=S)c3ccc4c(c3)OCO4)CC2)c1`, the growth in the assay on SR leukemia was 16.9%; in the assay with RPMI-8226 leukemia it was 20%; in the assay with OVCAR-8 ovarian, 27.6%; in the assay on OVCAR-5 ovarian it was 50.3%; with OVCAR-4 ovarian, 66.6%; with SK-OV-3 ovarian it was 19.2%. The growth is 31.3% in the assay on IGROV1 ovarian; -33.9% (active) in the assay on OVCAR-3 ovarian; -27.7% (active) in the assay on HS 578T breast; -18.6% (active) in the assay with NCI/ADR-RES ovarian; 32.9% in the assay on T-47D breast; 32.9% in the assay with BT-549 breast. Further, the growth is -20.9% (active) with MDA-MB-435 melanoma; 8.2% (active) with SW-620 colon; 12.5% in the assay with MCF7 breast; 13.6% with HCT-116 colon; 13.2% in the assay on HCC-2998 colon; 21.5% in the assay on KM12 colon.

With `CCCCCCCCCCCCCCCCOC(=O)c1c(C)[nH]c(/C=C2\N=C(c3ccc[nH]3)C=C2OC)c1C`, the growth in the assay with SR leukemia was 68.2%; in the assay on RPMI-8226 leukemia, -2.3% (active); in the assay on OVCAR-8 ovarian, 15.3%; in the assay with OVCAR-5 ovarian, 78.4%; with OVCAR-4 ovarian, 72.2%; with SK-OV-3 ovarian, 70.4%. Further, the growth was 35.6% in the assay on IGROV1 ovarian; 47.6% in the assay on OVCAR-3 ovarian; 65.9% in the assay with HS 578T breast; 26.6% in the assay on NCI/ADR-RES ovarian; 31.2% in the assay with T-47D breast; 55.1% in the assay on BT-549 breast. The growth was 15.7% in the assay on MDA-MB-435 melanoma; 10.9% with SW-620 colon; 8.67% (active) with MCF7 breast; -0.291% (active) with HCT-116 colon; 24.3% in the assay on HCC-2998 colon; 22.7% in the assay with KM12 colon.

For the compound `COC(=O)/C(CCC=C(C)C)=C1\[C@@H](OC(C)=O)C[C@@]2(C)[C@H]1CC(=O)[C@H]1[C@@]3(C)CCC(N4CCCC4)[C@@H](C)[C@@H]3CC[C@@]12C` (stereo partly drawn), the growth is 56.3% in the assay on SR leukemia; 85.5% in the assay on RPMI-8226 leukemia; 95.7% in the assay on OVCAR-8 ovarian; 96.9% in the assay with OVCAR-5 ovarian; 97.5% in the assay with OVCAR-4 ovarian; 108% in the assay on SK-OV-3 ovarian. Also, the growth in the assay on IGROV1 ovarian is 102%; with OVCAR-3 ovarian it was 99.1%; in the assay on HS 578T breast, 89.1%; in the assay on NCI/ADR-RES ovarian, 99.3%; with T-47D breast, 94.9%; in the assay on BT-549 breast, 92.5%. Moreover, the growth is 97.5% in the assay with MDA-MB-435 melanoma; 103% with SW-620 colon; 74.6% with MCF7 breast; 84.9% in the assay with HCT-116 colon; 114% with HCC-2998 colon; 105% in the assay with KM12 colon.

`O=C1/C(=C/c2ccc(C(F)(F)F)cc2)COc2ccc(O)cc21`: the growth in the assay with SR leukemia is 9.82% (active); with RPMI-8226 leukemia, -23.2% (active); in the assay on OVCAR-8 ovarian, 76.4%; with OVCAR-5 ovarian, 96.5%; in the assay on OVCAR-4 ovarian it was 82.7%; in the assay with SK-OV-3 ovarian it was 116%. The growth in the assay with IGROV1 ovarian was 82.5%; in the assay with OVCAR-3 ovarian, 94.8%; with HS 578T breast, 95.8%; in the assay on NCI/ADR-RES ovarian it was 94.3%; in the assay on T-47D breast it was 78%; in the assay on BT-549 breast, 72.8%. The growth in the assay on MDA-MB-435 melanoma was 87.7%; in the assay with SW-620 colon, 1.98% (active); in the assay on MCF7 breast it was 6.03% (active); with HCT-116 colon it was 33.2%; in the assay with HCC-2998 colon, 94.1%; in the assay on KM12 colon it was 52.2%.

Take `CN(C)Cc1ccc(C(=O)Nc2ccc3ncnc(Nc4ccc(Oc5cccc(F)c5)c(Cl)c4)c3c2)cc1`: the growth with SR leukemia was -18.1% (active); with RPMI-8226 leukemia, -24.7% (active); with OVCAR-8 ovarian it was 14.2%; in the assay on OVCAR-5 ovarian it was -28.7% (active); in the assay on OVCAR-4 ovarian, -24.4% (active); in the assay on SK-OV-3 ovarian it was 19%. Besides, the growth in the assay with IGROV1 ovarian was -50.7% (active); with OVCAR-3 ovarian, -24.2% (active); in the assay with HS 578T breast it was -11.7% (active); with NCI/ADR-RES ovarian, 22.7%; in the assay with T-47D breast it was 10%; with BT-549 breast, 80.2%. The growth in the assay with MDA-MB-435 melanoma is -89.4% (active); with SW-620 colon, -73.1% (active); in the assay on MCF7 breast it was -62.1% (active); with HCT-116 colon, -39.7% (active); with HCC-2998 colon, -65.3% (active); in the assay on KM12 colon, -5.02% (active).

Turning to `N#Cc1c(N2CCOCC2)nc(=S)[nH]c1-c1ccccc1`, the growth in the assay with SR leukemia was 53.1%; in the assay on RPMI-8226 leukemia it was 73.6%; with OVCAR-8 ovarian it was 81.8%; in the assay on OVCAR-5 ovarian it was 71.7%; in the assay with OVCAR-4 ovarian it was 77.3%; in the assay with SK-OV-3 ovarian, 64.4%. Further, the growth is 29.1% in the assay with IGROV1 ovarian; 66.8% in the assay on OVCAR-3 ovarian; 26.8% in the assay with HS 578T breast; 80.9% in the assay on NCI/ADR-RES ovarian; 37.3% in the assay with T-47D breast; 57.7% in the assay on BT-549 breast. In addition, the growth was 82.2% in the assay on MDA-MB-435 melanoma; 82.1% in the assay with SW-620 colon; 56.6% in the assay with MCF7 breast; 86.6% in the assay with HCT-116 colon; 79.1% in the assay with HCC-2998 colon; 77.6% in the assay with KM12 colon.

In the case of `COc1ccc(C2=CN3CC=CCC3CC2=O)cc1` (stereo not drawn), the growth in the assay on SR leukemia is 90.3%; in the assay on RPMI-8226 leukemia, 97.9%; in the assay on OVCAR-8 ovarian it was 91%; with OVCAR-5 ovarian it was 106%; in the assay on OVCAR-4 ovarian, 109%; with SK-OV-3 ovarian, 106%. Further, the growth is 111% with IGROV1 ovarian; 102% with OVCAR-3 ovarian; 98.3% in the assay with HS 578T breast; 107% with NCI/ADR-RES ovarian; 90.6% in the assay on T-47D breast; 90.7% with BT-549 breast. In addition, the growth in the assay on MDA-MB-435 melanoma was 106%; with SW-620 colon, 101%; in the assay on MCF7 breast it was 105%; in the assay on HCT-116 colon, 93.1%; in the assay on HCC-2998 colon, 100%; in the assay on KM12 colon, 104%.

Regarding `C[C@H]1[C@H](C)CC[C@]2(C(=O)O)CC[C@]3(C)C(=CC[C@@H]4[C@@]5(C)C[C@@H](Cc6cn([C@@H]7O[C@H](CO)[C@@H](O)[C@H](O)[C@H]7O)nn6)[C@H](O)C(C)(C)[C@@H]5CC[C@]43C)[C@H]12`, the growth is 105% with SR leukemia; 98.3% with RPMI-8226 leukemia; 97.8% with OVCAR-8 ovarian; 97.2% with OVCAR-5 ovarian; 91.7% with OVCAR-4 ovarian; 88.5% in the assay on SK-OV-3 ovarian. Further, the growth with IGROV1 ovarian was 107%; in the assay with OVCAR-3 ovarian, 107%; with HS 578T breast, 103%; in the assay on NCI/ADR-RES ovarian it was 106%; in the assay on T-47D breast, 93.5%; in the assay on BT-549 breast, 102%. Further, the growth in the assay on MDA-MB-435 melanoma is 101%; with SW-620 colon it was 97.6%; in the assay on MCF7 breast, 92.7%; with HCT-116 colon, 92%; in the assay on HCC-2998 colon, 107%; in the assay on KM12 colon, 108%.
